From PubChem BioAssay
Results filed as inconclusive are left out. Activity calls are given as the source filed them. Unless noted, cut-off not given; nearly all actives show AC50 up to about 26 µM.

Assays:
[1] = growth inhibition of DIPG glioma cells, dose response, cell-based, SU-DIPG-XVII, MIPE5.0, CellTiter-Glo, qHTS (AID 1347060); conditions: SU-DIPG-XVII viability, CellTiter-Glo ATP luminescence;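 on AC50: cells exposed to compound for 48 hours before viability readout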
[2] = growth inhibition of DIPG glioma cells, dose response, cell-based, SU-DIPG-XIII, MIPE4.0, CellTiter-Glo, qHTS (AID 1347061; cut-off not given, nearly all actives have AC50 up to about 37 µM;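 further: cells exposed to compound for 48 hours before readout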); conditions: SU-DIPG-XIII viability, CellTiter-Glo ATP luminescence
[3] = growth inhibition of DIPG glioma cells, dose response, cell-based, JHH-DIPG-1, MIPE4.0, CellTiter-Glo, qHTS (AID 1347062; cut-off not given, nearly all actives have AC50 up to about 27 µM;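 on AC50: cells exposed to compound for two days before readout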); conditions: JHH-DIPG-1 viability, CellTiter-Glo ATP luminescence
[4] = growth inhibition of DIPG glioma cells, dose response, cell-based, SU-DIPG-IV, MIPE4.0, CellTiter-Glo, qHTS (AID 1347063; cut-off not given, nearly all actives have AC50 up to about 30 µM;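 further: compound exposure lasted 48 hours before the viability readout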); conditions: SU-DIPG-IV viability, CellTiter-Glo ATP luminescence
[5] = growth inhibition of DIPG glioma cells, dose response, cell-based, SU-DIPG-XIII, MIPE5.0, CellTiter-Glo, qHTS (AID 1347064; cut-off not given, nearly all actives have AC50 up to about 23 µM;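 on AC50: cells exposed to compound for 48 hours before the viability read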); conditions: SU-DIPG-XIII viability, CellTiter-Glo ATP luminescence
[6] = viability loss in pontine glioma line – cell-based, SU-DIPG-XXV, MIPE5.0, CellTiter-Glo, qHTS, dose response (AID 1347065); conditions: CellTiter-Glo ATP luminescence;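 further: cells exposed to compound for 48 hours before ATP readout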
[7] = SU-DIPG-VI glioma cell viability, MIPE4.0 library, CellTiter-Glo luminescence, qHTS (AID 1347066; cut-off not given, nearly all actives have AC50 up to about 30 µM;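 further: cells exposed to compound for 48 hours before readout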); conditions: CellTiter-Glo ATP luminescence
[8] = JHH-DIPG-1 glioma cell viability, MIPE5.0 library, CellTiter-Glo luminescence, qHTS (AID 1347067); conditions: JHH-DIPG-1 glioma viability, CellTiter-Glo ATP luminescence;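 further: cells exposed to compound for 48 hours before readout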
[9] = SU-DIPG-XXV glioma cell viability, MIPE5.0 library, qHTS (AID 1347068; cut-off not given, nearly all actives have IC50 up to about 30 µM;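 on IC50: cells exposed to compound for 48 hours before viability readout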)
[10] = sensitizers of A549 cells to miR-34 induction, primary screen, imaging, A549 dox-inducible miR-34, nuclei and caspase counts (AID 1347080;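 active means compounds whose cell count with miR-34 switched on is under 0.7 times the count with it off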); conditions: A549 miR-34 inducible, Hoechst nuclei count, 48 h
[11] = survival rescue of mitochondrial mutant cells in low glucose, primary screen, MELAS cybrids, Rieske KO mouse fibroblasts, CellTiter-Glo (AID 1508586;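 active means mean z-score across replicates of 1.96 or higher in either the MELAS or the Rieske mutant cell line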;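 further: z relative to plate mean and SD of compound and empty wells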)
[12] = stronger effect = lower value, cell number ratio, induced over uninduced
[13] = measured here: relative caspase fold change +Dox/-Dox
[14] = measured here: total cells with miR-34 induction, stronger effect = lower value
[15] = measured here: total cells without miR-34 induction
[16] = MELAS cybrid survival, CellTiter-Glo 48 h, stronger effect = higher value
[17] = Rieske KO mouse fibroblast survival, CellTiter-Glo 72 h

## NC(=O)c1ccc(N(C(N)=O)c2c(F)cccc2F)nc1-c1ccc(F)cc1F
[1]
  outcome: inactive
[2]
  outcome: inactive
[3]
  outcome: inactive
[4]
  outcome: inactive
[5]
  outcome: inactive
[6]
  outcome: inactive
[7]
  outcome: inactive
[8]
  outcome: inactive
[9]
  outcome: inactive
[10]; [12]
  fold change: 0.9 (inactive)
[10]; [13]
  fold change: 0.736
[10]; [14]
  cell count: 9290
[10]; [15]
  cell count: 10300
[11]; [16]
  z-score: -0.391 (inactive)
[11]; [17]
  z-score: -0.467

## Clc1ccc(C(c2ccc(Cl)cc2)n2cc[n+](CC(OCc3ccc(Cl)cc3Cl)c3ccc(Cl)cc3Cl)c2)cc1 (centres undefined)
[1]
  AC50: 2.95 µM (active)
[2]
  AC50: 23.5 µM (active)
[3]
  AC50: 16.6 µM (active)
[4]
  AC50: 9.35 µM (active)
[5]
  AC50: 2.63 µM (active)
[6]
  AC50: 2.35 µM (active)
[7]
  AC50: 13.2 µM (active)
[8]
  AC50: 2.63 µM (active)
[9]
  IC50: 3.72 µM (active)

## COc1ccc(-c2ccc3ncc4c(c3c2)n(-c2ccc(N3CCNCC3)c(C(F)(F)F)c2)c(=O)n4C)cn1
[1]
  AC50: 0.105 µM (active)
[2]
  AC50: 0.0469 µM (active)
[3]
  AC50: 0.0662 µM (active)
[4]
  AC50: 0.0187 µM (active)
[5]
  AC50: 0.118 µM (active)
[6]
  AC50: 0.0525 µM (active)
[7]
  AC50: 0.187 µM (active)
[8]
  AC50: 0.235 µM (active)
[9]
  IC50: 0.59 µM (active)
[10]; [12]
  fold change: 0.93 (inactive)
[10]; [13]
  fold change: 1.48
[10]; [14]
  cell count: 603
[10]; [15]
  cell count: 648
[11]; [16]
  z-score: 0.639 (inactive)
[11]; [17]
  z-score: -3.7
